Reference: ChEMBL document CHEMBL1961873, “Compounds: GSK PKIS; Assays: Nanosyn kinase panel” (2012)

Assays:
[1] = target: Sphingosine kinase 1 (Homo sapiens) (UniProt Q9NYA1); details: at 1 µM;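 note: mean SPHK1 inhibition value reported from the GSK PKIS kinase panel screen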
[2] = target: T1, Sphingosine kinase 2 (Homo sapiens) (UniProt Q9NRA0); details: at 0.1 µM
T1 sequence (whole entry): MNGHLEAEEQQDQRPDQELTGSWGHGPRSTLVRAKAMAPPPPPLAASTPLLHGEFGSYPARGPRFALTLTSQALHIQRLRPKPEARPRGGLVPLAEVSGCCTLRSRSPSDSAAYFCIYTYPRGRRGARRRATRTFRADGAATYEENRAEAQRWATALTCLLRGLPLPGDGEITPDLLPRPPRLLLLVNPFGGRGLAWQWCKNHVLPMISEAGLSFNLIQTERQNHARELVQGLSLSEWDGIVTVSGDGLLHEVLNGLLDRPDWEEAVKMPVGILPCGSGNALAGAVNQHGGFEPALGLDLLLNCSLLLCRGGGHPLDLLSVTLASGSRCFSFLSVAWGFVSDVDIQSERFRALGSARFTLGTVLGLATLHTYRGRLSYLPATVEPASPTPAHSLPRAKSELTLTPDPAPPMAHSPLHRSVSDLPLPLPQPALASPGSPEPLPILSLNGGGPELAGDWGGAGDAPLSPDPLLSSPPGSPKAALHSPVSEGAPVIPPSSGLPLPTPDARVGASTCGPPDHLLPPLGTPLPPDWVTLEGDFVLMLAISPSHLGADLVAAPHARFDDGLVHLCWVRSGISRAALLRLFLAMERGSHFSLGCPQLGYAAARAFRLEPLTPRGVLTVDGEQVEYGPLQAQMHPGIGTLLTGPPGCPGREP

[3] = target: T1, Sphingosine kinase 2 (Homo sapiens); details: at 1 µM
[4] = target: Casein kinase II subunit alpha (Homo sapiens) (UniProt P68400); details: at 0.1 µM
[5] = target: Casein kinase II subunit alpha (Homo sapiens) (UniProt P68400); details: at 1 µM
[6] = target: T2, Inhibitor of nuclear factor kappa-B kinase subunit alpha (Homo sapiens) (UniProt O15111); details: at 0.1 µM
T2 sequence (whole entry): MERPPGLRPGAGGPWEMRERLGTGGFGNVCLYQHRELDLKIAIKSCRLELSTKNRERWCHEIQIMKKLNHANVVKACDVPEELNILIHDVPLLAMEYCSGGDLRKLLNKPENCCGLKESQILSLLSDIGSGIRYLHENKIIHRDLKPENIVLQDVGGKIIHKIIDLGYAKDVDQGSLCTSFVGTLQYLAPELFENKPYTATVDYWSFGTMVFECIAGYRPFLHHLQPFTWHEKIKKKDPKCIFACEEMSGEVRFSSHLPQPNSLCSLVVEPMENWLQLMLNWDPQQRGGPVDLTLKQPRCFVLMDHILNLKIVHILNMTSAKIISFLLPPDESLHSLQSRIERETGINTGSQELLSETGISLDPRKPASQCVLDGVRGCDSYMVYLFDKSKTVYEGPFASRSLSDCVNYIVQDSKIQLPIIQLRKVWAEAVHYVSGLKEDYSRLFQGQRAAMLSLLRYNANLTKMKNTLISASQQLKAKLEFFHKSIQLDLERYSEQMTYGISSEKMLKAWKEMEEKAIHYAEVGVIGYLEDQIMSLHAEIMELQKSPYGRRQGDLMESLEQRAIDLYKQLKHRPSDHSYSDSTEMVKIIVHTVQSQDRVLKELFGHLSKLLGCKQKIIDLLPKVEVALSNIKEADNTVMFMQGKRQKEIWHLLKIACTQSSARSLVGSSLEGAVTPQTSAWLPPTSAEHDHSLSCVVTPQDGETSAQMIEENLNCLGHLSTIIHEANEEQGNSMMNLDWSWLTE

[7] = target: T2, Inhibitor of nuclear factor kappa-B kinase subunit alpha (Homo sapiens); details: at 1 µM
[8] = target: T3, Inhibitor of nuclear factor kappa-B kinase subunit beta (Homo sapiens) (UniProt O14920); details: at 0.1 µM
T3 sequence (whole entry): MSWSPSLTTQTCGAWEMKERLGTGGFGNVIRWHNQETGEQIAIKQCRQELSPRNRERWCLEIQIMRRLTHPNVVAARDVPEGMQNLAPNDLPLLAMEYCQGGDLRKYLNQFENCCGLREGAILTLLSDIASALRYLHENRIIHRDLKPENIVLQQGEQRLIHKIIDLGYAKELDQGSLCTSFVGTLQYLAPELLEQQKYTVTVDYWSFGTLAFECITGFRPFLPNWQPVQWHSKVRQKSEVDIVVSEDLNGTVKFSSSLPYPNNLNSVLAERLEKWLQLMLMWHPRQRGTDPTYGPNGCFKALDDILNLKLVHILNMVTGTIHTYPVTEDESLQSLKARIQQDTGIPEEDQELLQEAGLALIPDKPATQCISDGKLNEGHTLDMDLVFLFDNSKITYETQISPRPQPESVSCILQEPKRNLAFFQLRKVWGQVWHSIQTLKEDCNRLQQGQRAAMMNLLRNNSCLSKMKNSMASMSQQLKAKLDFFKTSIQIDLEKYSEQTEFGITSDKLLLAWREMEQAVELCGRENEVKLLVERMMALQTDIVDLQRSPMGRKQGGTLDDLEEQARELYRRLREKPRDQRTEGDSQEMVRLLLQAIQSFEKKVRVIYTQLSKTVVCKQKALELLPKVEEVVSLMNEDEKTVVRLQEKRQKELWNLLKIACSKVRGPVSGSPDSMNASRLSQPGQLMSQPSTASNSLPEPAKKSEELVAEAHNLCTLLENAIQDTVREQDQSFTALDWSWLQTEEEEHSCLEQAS

[9] = target: T3, Inhibitor of nuclear factor kappa-B kinase subunit beta (Homo sapiens); details: at 1 µM
[10] = target: T4, Inhibitor of nuclear factor kappa-B kinase subunit epsilon (Homo sapiens) (UniProt Q14164); details: at 0.1 µM
T4 sequence (whole entry): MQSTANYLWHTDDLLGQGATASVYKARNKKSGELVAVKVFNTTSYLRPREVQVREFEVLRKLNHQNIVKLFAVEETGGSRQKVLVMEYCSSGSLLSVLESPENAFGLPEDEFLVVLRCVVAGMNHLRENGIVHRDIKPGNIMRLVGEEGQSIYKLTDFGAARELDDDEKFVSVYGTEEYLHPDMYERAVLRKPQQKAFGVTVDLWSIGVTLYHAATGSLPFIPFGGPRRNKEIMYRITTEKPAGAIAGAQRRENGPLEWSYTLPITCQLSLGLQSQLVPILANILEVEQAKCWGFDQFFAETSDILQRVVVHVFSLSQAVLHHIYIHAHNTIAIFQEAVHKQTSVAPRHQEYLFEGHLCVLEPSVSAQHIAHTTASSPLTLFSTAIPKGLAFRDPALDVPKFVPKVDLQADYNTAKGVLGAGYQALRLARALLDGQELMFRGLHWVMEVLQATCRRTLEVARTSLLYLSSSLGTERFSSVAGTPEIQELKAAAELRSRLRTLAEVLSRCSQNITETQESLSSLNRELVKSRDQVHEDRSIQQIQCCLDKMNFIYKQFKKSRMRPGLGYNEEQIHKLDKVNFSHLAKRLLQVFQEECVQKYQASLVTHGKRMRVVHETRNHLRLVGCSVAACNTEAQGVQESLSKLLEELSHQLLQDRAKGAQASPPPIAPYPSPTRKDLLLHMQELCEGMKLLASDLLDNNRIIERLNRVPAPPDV

[11] = target: T4, Inhibitor of nuclear factor kappa-B kinase subunit epsilon (Homo sapiens); details: at 1 µM
[12] = target: T5, Serine/threonine-protein kinase Nek1 (Homo sapiens) (UniProt Q96PY6); details: at 0.1 µM
T5 sequence (whole entry): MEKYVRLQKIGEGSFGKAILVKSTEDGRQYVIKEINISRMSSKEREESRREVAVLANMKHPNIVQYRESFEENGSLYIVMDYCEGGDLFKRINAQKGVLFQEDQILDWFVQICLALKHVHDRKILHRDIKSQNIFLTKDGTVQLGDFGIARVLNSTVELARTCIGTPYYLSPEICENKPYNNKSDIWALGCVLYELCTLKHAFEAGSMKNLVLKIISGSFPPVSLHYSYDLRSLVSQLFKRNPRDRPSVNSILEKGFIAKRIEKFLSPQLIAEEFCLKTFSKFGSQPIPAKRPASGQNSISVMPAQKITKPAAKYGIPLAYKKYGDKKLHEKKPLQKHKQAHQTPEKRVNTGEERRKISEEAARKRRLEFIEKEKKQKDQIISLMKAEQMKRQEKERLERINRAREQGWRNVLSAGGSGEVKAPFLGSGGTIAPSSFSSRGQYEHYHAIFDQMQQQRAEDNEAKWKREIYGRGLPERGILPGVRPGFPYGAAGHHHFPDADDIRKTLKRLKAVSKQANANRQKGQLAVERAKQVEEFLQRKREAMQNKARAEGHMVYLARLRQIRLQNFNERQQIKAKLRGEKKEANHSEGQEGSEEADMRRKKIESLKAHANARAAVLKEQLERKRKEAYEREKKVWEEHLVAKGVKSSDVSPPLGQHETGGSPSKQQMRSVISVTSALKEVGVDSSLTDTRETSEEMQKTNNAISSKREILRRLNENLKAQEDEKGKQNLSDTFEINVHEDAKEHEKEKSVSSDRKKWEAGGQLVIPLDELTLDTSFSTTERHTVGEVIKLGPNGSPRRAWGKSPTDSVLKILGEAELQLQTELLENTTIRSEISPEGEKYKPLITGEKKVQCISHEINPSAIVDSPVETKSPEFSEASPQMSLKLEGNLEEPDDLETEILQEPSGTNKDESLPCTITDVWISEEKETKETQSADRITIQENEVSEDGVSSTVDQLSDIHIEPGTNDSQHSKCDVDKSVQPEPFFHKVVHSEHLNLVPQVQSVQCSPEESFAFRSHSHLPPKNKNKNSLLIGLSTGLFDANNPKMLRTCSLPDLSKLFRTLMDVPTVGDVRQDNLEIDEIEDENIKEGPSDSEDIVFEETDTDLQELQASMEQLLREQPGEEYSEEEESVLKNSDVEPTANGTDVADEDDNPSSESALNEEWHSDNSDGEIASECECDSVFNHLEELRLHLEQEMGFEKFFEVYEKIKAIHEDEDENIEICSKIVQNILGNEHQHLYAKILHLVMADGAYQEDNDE

[13] = target: T5, Serine/threonine-protein kinase Nek1 (Homo sapiens); details: at 1 µM
[14] = target: T6, Serine/threonine-protein kinase Nek2 (Homo sapiens) (UniProt P51955); details: at 0.1 µM
T6 sequence (whole entry): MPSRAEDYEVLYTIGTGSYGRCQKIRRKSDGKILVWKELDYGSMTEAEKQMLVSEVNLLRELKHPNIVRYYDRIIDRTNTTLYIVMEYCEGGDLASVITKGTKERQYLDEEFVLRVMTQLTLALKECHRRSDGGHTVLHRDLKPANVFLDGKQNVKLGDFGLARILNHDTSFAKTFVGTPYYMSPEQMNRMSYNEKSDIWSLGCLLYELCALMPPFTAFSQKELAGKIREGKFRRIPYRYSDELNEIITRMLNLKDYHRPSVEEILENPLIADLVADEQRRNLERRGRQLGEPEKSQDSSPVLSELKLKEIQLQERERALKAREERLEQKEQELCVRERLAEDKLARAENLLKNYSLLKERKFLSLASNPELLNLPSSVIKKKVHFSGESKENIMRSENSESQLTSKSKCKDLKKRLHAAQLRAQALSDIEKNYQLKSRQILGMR

[15] = target: T6, Serine/threonine-protein kinase Nek2 (Homo sapiens); details: at 1 µM
[16] = target: Serine/threonine-protein kinase Nek6 (Homo sapiens) (UniProt Q9HC98); details: at 0.1 µM
[17] = target: Serine/threonine-protein kinase Nek6 (Homo sapiens) (UniProt Q9HC98); details: at 1 µM
[18] = target: Serine/threonine-protein kinase Nek7 (Homo sapiens) (UniProt Q8TDX7); details: at 0.1 µM
[19] = target: Serine/threonine-protein kinase Nek7 (Homo sapiens) (UniProt Q8TDX7); details: at 1 µM
[20] = target: T7, Serine/threonine-protein kinase Nek9 (Homo sapiens) (UniProt Q8TD19); details: at 0.1 µM;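 note: reported value is the mean percent inhibition of NEK9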
T7 sequence (whole entry): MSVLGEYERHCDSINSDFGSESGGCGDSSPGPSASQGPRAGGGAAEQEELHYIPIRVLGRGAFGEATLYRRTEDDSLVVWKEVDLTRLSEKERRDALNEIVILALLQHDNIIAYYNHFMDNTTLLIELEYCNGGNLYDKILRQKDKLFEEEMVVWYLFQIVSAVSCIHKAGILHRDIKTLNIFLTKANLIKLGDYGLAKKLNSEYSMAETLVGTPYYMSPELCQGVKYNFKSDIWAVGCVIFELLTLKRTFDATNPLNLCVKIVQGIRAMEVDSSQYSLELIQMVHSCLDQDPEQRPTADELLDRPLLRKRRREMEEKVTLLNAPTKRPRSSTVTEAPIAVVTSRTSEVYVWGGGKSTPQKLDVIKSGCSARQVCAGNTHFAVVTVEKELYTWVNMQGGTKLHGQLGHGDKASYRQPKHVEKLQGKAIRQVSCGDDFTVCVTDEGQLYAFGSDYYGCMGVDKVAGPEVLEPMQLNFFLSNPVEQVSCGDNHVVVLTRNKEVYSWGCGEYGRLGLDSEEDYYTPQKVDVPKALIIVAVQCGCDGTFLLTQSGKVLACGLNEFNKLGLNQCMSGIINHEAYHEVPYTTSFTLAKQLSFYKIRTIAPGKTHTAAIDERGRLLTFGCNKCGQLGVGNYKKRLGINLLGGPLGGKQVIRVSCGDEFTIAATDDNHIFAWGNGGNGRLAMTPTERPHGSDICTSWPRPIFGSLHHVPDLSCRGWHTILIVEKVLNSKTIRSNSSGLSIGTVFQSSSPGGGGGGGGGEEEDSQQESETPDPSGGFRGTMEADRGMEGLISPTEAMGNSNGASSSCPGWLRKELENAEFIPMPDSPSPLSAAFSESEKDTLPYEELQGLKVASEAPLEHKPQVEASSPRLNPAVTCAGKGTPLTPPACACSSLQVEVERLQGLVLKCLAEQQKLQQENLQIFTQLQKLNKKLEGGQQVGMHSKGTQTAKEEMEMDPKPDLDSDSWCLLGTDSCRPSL

Chain of Casein kinase II subunit alpha (Homo sapiens) (P68400 whole entry, looked up): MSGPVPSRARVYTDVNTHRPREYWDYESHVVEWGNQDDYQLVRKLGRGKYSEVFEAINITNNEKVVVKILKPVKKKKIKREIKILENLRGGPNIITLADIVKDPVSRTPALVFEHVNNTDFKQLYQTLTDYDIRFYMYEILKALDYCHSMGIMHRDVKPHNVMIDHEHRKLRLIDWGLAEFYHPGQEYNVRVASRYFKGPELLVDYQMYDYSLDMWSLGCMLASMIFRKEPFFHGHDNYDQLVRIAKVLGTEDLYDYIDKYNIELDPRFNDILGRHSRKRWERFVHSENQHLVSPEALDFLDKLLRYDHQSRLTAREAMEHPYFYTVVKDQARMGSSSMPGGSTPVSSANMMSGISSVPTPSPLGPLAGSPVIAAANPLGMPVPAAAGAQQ
Chain of Serine/threonine-protein kinase Nek7 (Homo sapiens) (Q8TDX7 whole entry, looked up): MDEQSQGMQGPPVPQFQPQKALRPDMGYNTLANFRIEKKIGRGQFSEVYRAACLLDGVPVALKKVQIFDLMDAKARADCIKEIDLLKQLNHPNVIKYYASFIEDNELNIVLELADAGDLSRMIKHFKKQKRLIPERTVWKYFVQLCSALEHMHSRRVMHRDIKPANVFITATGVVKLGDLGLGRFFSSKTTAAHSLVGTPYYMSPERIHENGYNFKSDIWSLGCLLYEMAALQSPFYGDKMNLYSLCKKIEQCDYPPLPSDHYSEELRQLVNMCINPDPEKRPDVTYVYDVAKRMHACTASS
Chain of Serine/threonine-protein kinase Nek6 (Homo sapiens) (Q9HC98 whole entry): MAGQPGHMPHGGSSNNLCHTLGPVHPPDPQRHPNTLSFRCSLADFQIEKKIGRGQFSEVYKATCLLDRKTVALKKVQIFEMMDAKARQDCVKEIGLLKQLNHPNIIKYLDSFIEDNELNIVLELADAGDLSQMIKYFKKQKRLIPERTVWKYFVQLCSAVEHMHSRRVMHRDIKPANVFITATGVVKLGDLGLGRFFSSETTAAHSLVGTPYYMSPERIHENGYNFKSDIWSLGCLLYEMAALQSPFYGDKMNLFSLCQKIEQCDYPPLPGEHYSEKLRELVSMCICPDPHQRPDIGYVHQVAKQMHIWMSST
Chain of Sphingosine kinase 1 (Homo sapiens) (Q9NYA1 whole entry): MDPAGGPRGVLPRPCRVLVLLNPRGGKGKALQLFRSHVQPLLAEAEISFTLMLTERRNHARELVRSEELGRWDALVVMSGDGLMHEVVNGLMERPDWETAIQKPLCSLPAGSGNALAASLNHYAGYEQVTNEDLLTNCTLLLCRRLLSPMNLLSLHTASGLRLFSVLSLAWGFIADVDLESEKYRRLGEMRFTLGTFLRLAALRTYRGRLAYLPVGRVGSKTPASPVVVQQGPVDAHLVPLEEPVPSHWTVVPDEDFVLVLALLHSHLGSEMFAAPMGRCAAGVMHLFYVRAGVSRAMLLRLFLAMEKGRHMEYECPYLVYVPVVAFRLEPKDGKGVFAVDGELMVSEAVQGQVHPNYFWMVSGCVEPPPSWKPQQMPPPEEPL

Row | SMILES | inhibition [1] [%] | inhibition [2] [%] | inhibition [3] [%] | inhibition [4] [%] | inhibition [5] [%] | inhibition [6] [%] | inhibition [7] [%] | inhibition [8] [%] | inhibition [9] [%] | inhibition [10] [%] | inhibition [11] [%] | inhibition [12] [%] | inhibition [13] [%] | inhibition [14] [%] | inhibition [15] [%] | inhibition [16] [%] | inhibition [17] [%] | inhibition [18] [%] | inhibition [19] [%] | inhibition [20] [%]
1 | COc1ccc(C2=C(N3CCc4ccccc43)C(=O)NC2=O)cc1 | -5.21 | 0.83 | 0.21 | 5.6 | 6.96 | 9.04 | 6.68 | 6.54 | 3.83 | 13.5 | 19.1 | 2.77 | 5.54 | 5.3 | 6.47 | 2.74 | 1.65 | 3.11 | 3.74 | 11.3
2 | CCN(CC)Cc1ccc(Nc2nccc(-c3cnn4ncccc34)n2)cc1 | 7.74 | 4.29 | 2.72 | 10.9 | 31.1 | 3.66 | 34.9 | 7.57 | 17.5 | 8.95 | 17.8 | 2.8 | 4.48 | 4.07 | 3.41 | 1.02 | -0.16 | 3.37 | 9.4 | 6.44
